The values that follow come from ChEMBL document CHEMBL4513216, “Probing the Open Global Health Chemical Diversity Library for Multistage-Active Starting Points for Next-Generation Antimalarials” (ACS Infect Dis, 2020).

SMILES strings stand for the structures. Hit rate of the full screen: of about 69,000 compounds, about 8,600 (12%) showed an effect of 50% or more. What follows is part of a selection rich in strong results, with near analogues and random picks from the rest.

In this assay the test system is Plasmodium berghei. In words: Screen against P. berghei liver stage (PbLuc), transformed with Luciferase, at 10uM. Type of assay: functional, HepG2. The settings on record: tested at 10 uM.
Turning to `COCCNCc1cc2c(C)cc(C)cc2n2c(=O)n(C)nc12`, the INHIBITION is listed as 48.6%. With `Cc1ccc(C(=O)N2CCC3(CC2)CN(CCN(C)C)C(=O)O3)c(F)c1` the figure was 42.1%; with `CCS(=O)(=O)CC(=O)NC(C)c1ccc(OCCC(C)C)cc1` (centres undefined), 15.4%. With `O=C(CCN1CCCCO1)NC1CCCN(CC2CCCCC2)C1` (centres undefined) the figure was 11.2%; with `c1ccc2c(c1)OCCCC2NCc1nnc2n1CCCCC2` (centres undefined), -0.55%; with `CCc1cc(N2CCC(NCCSc3nnnn3C)CC2)nc(C)n1`, 61.8%. Next, `Cn1ccnc1CN1CCCN(C(=O)CC(C2CC2)C2CC2)CC1`: 50.3%. For `O=C(c1cscn1)N1C[C@H]2CCC[C@@]2(COCc2ccccn2)C1`, the INHIBITION was found to be 64.7%. With `CC[C@@H]1N(CC2CCOCC2)CCC[C@]12CCC(=O)N2` the figure was 49.7%; with `Cc1nc2c(c(NCC(=O)NC(C)C)n1)Cc1ccccc1OC2`, 5.87%. With `CN(Cc1cccc(OC(F)(F)F)c1)C(=O)c1cnsn1` the figure was 68.6%; with `COc1ccc(F)c(CN2CCCC(c3cc(O)nc(C)n3)C2)c1` (centres undefined), 25.8%; with `O=C(c1ccnnc1)N1C[C@H]2CN(Cc3cccc(F)c3)C(=O)[C@H]2C1`, 34.6%. With `O=C(Cc1cccs1)N1CC[C@H]2[C@H]1CCN2Cc1cccnc1` the figure was -25.8%; with `CO[C@H]1CCN(Cc2cccc(C)n2)[C@@H]2CN(Cc3cccnc3)C[C@H]12`, 30.1%; with `CC(C)OCCN1CCN(c2ccc(CN(C)C)cn2)CC1`, 25.4%. Turning to `Cc1cc(N2CCC(Cc3cccnc3)C2)ncn1` (centres undefined), the INHIBITION was -2.09%. Next, `Cc1nc2cc(=O)[nH]n2c(C)c1CC(=O)NCc1ccc(C#N)cc1`: 41.2%; `CC(C)C(C)NC(=O)Nc1cccc(OCC#N)c1` (centres undefined): -16%; `Cc1cc(C2CCCN2Cc2nc3ccccc3o2)on1` (centres undefined): -12.2%.

As to `CC(NC(=O)N1CCN(c2nccs2)CC1)c1nncn1C` (centres undefined), the INHIBITION was -15.5%. With `c1nc(N2CCCC(Cn3cncn3)C2)c2ccsc2n1` (centres undefined) the figure was -17.3%; with `COc1ccc(N2CCN(CC(O)c3ccc(C)cc3C)CC2)cc1` (centres undefined), 41.6%. In the case of `Cc1nccnc1N1Cc2cnn(Cc3ccc(F)cc3)c2C1`, the INHIBITION is given as 39.1%. Next, `CC(C(=O)Nc1ccnn1C(C)C)N1CCc2nn(C)c(=O)cc2C1` (centres undefined): 1.98%.

Take `Cc1cc(CC(C)Nc2ncc(C)c(N(C)C)n2)[nH]n1` (centres undefined): the INHIBITION came out at 63.7%. `Cc1ncc(COc2cccc3c2NC(=O)CO3)s1`: the INHIBITION turned out to be 8.05%. Next, `CN1CC(=O)N(c2cnn(C)c2)CC12CCN(Cc1cccnc1)C2` (centres undefined): 39.8%; `O=C(O)c1cnc(N2CC[C@H](N3CCOCC3)[C@H](CCCO)C2)c(Cl)c1`: 14%. Next, `CN(C)CCN1C(=O)CCC12CCN(C(=O)c1cccnc1)CC2`: 13.2%; `CC(C#N)CSc1ccccc1NCC(=O)NCc1cccs1` (centres undefined): 58.3%. Next, `CCn1ccnc1CN1CCN(Cc2cccc(C#N)c2)CC1`: 68.8%. On to `Cc1nn(C)c(C)c1C1CCCN1C(=O)c1ccc(C(N)=O)cn1` (centres undefined), for which the INHIBITION is 9.555%. With `O=C(N1CCCC1)N1CCC2(CCCN(CCOc3ccccc3)C2)C1` (centres undefined) the figure was 69.9%. With `Cc1ccc(C(=O)NCCCN(C(C)C)S(C)(=O)=O)c(=O)[nH]1` the figure was -8.97%; with `COc1cc2cc3c(nc2cc1OC)OCCN(Cc1ccco1)C3`, 16.5%; with `CN1CCC(Oc2ccc(-n3ccnc3-c3ccncc3)cc2)CC1`, 49.4%. Next, `CCc1cc(CNC(=O)Nc2cc(F)cc(N3CCCC3)c2)on1`: 38.3%; `COc1ccc(C(=O)N2CC[C@@]3(O)CCCC[C@H]3C2)cc1OC`: 44.3%.

`O=S(=O)(c1ccc(-c2cnco2)cc1)N1CCCC(O)(CO)CC1` (centres undefined): the INHIBITION is -31.4%. Next, `c1cc(-c2c[nH]c([C@@H]3COCCN3Cc3ncc[nH]3)n2)ccn1`: 54.7%. Next, `CC(C)(C)n1cc(CNc2ccc(CNS(C)(=O)=O)cc2)cn1`: 74.4%; `COc1cccc2c(=O)n(Cc3cc(C4CC4)[nH]n3)cnc12`: -6.94%; `CCc1nc(CN(C)C2CCN(Cc3cnc(C)cn3)C2)no1` (centres undefined): 67.5%. With `CN(C)C(=O)c1ccc(C(C(=O)O)N(C)Cc2ccccc2Cl)cc1` (centres undefined) the figure was 44.3%; with `Cn1cc(CN2CCc3c(COCC4CC4)cncc3C2)cn1`, 7.15%. Consider `Cc1ccc(S(=O)(=O)NC(CO)CC(C)C)cc1N(C)C` (centres undefined), for which the INHIBITION is listed as 31.7%. With `Cc1nc(S(=O)(=O)N2CCSCC2)cn1C` the figure was -50.7%; with `Nc1cccc(C2CN(C(=O)CN3CCOCC3)CCO2)n1` (centres undefined), 36%. With `CC(O)c1cccc(OCc2ccon2)c1` (centres undefined) the figure was 74.3%; with `O=C(CCc1ccccc1F)NS(=O)(=O)c1ccc2c(c1)OCCCO2`, 16%.

Consider `Cc1cc(C(=O)NCc2ccnc(N3CCN(C)CC3)c2)no1`, for which the INHIBITION is on record as 17.34%. Turning to `CCO[C@@H]1CO[C@@]2(CCCN(C(=O)COc3ccccc3OC)C2)C1`, the INHIBITION is on record as 15.8%.

With `CCOc1ccc(S(=O)(=O)Nc2cnc(OC)nc2OC)cc1`, the INHIBITION is recorded as 81.1%. With `Cc1ccc(N2CCO[C@H]3CN(Cc4nccs4)C[C@H]32)nn1` the figure was 25.2%; with `Cc1cc(N2CCN(Cc3cn(C)nc3C)CC2)cc(C2CCNC2)n1` (centres undefined), 18.225%; with `CC(CNc1nccc(C(C)C)n1)Oc1cccnc1` (centres undefined), 24.3%. Consider `CCc1noc(C(C)N2CCN(CCN3CCCC3=O)CC2)n1` (centres undefined), for which the INHIBITION came to -0.113%.

On to `CCc1noc(-c2cccc(OCC(=O)NC(C)C)c2)n1`, for which the INHIBITION is recorded as 48.7%.
